Sampled rows, rich in hits. Any-hit rate of the full collection: about 3.7%.
VDR inh – Inhibitors of the vitamin D receptor (VDR): qHTS; AID 504847, 2011; Potency, µM, without a hit: max response, negative = inhibition, hits mostly inhibitors; 400,000 compounds, 0.93% hits; VDR-SRC2-3 peptide fluorescence polarization, 2 h; further: potency means the concentration at half of the fitted maximal effect; on the % scale 0 is the no-effect control and ±100 the full control effect
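The screen uses fluorescence polarization to detect compounds that interfere with recruitment of the SRC2-3 coactivator peptide to VDR; plates are read after 2 h at room temperature.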
WRN inhibitor – qHTS for Inhibitors of WRN Helicase. WRN helicase unwinding, fluorescent forked duplex, kinetic. Potency, µM (highest dose often 114 µM), for inactives: top-dose activity change, negative = inhibition, most hits filed as inhibitors. 360,000 compounds, 0.46% hits. AID 651768, 2012; further: potency means the concentration at half of the fitted maximal effect; on the % scale 0 is the no-effect control and ±100 the full control effect; nearly all actives have a fitted effect of over 55% in size
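Enzyme (20 nM final) and test compound sit together 15 min at room temperature before substrate addition. Substrate is a single-forked duplex oligonucleotide (100 nM) labelled with fluorophore and quencher, with 2 mM ATP; helicase unwinding raises red fluorescence, read kinetically.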
FEN1 inhibitor – qHTS Assay for the Inhibitors of Human Flap endonuclease 1 (FEN1); 390,000 compounds, 0.35% hits; Recombinant FEN1 flap cleavage, fluorescence, 15 min; AID 588795, 2011; Potency, µM (highest dose often 114 µM), inactives show top-dose activity change, negative = inhibition, most hits filed as inhibitors; P39748; further: potency means the concentration at half of the fitted maximal effect; on the % scale 0 is the no-effect control and ±100 the full control effect; nearly all actives have a fitted effect of over 65% in size
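Recombinant FEN1 (10 nM) was preincubated with pin-transferred compounds for 15 min at room temperature, then flap DNA substrate (50 nM final) was added. Plates were read at 0 and 15 min, and normalized concentration–response data were fitted to a four-parameter Hill equation.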
TCR act – Activators of T cell receptors: qHTS campaign | primary human leukocytes, anti-CD3, IL-2 HTRF, 48 h | Potency, µM (highest dose often 9.22 µM), for the others: top-dose activation of IL-2 secretion, actives largely listed as activators | 330,000 tested, under 10 active | AID 504894, 2011; further: % of control where 0% means no effect
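Primary human leukocytes incubated 48 hr with anti-CD3 beads plus compound, without co-stimulation. Secreted IL-2 measured by HTRF (europium cryptate/d2 anti-IL-2 pair, 320 nm excitation, 665 nm emission).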
PLK1 PBD block – qHTS for Inhibitors of PLK1-PDB (polo-like kinase 1 - polo-box domain): Primary Screen | Plk1 PBD binding of FITC phosphopeptide, fluorescence polarization | Potency, µM, for inactives: max response, negative = inhibition, most hits filed as inhibitors | 360,000 compounds, 2.8% hits | AID 720504, 2013; further: potency means the concentration at half of the fitted maximal effect; series mostly up to about 57 µM; on the % scale 0 is the no-effect control and ±100 the full control effect; nearly all actives have a fitted effect of over 65% in size
Target sequence (P53350 whole entry, looked up, the tested form may be a part): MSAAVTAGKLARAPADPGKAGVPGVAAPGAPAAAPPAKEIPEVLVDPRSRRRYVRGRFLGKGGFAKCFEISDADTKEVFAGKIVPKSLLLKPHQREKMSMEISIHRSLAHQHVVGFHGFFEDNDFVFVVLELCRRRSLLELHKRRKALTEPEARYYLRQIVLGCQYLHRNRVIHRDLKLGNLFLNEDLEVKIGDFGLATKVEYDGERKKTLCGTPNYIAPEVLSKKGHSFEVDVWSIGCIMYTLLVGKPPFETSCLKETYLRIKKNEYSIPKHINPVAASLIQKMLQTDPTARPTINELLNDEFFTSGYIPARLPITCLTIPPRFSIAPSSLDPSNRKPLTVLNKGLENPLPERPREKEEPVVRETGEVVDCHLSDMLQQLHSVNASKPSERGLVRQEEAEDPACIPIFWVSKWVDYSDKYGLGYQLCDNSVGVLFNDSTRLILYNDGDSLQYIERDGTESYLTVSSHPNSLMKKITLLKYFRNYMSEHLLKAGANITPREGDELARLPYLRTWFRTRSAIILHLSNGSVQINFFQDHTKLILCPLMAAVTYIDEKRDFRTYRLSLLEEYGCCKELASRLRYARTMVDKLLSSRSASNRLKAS
PI5P4K alpha inh – qHTS for Inhibitors of phosphatidylinositol 5-phosphate 4-kinase (PI5P4K). PI5P4Kalpha enzyme, ADP-Glo luminescence, 60 min; active compounds read low. AID 652105, 2013. Phosphatidylinositol 5-phosphate 4-kinase type-2 alpha (Homo sapiens), P48426. 330,000 compounds, 1.2% hits. max response, %; active means max response of -50% or lower; inconclusive means between -30% and -50%; inactive means -30% or higher; further: value at the top dose of about 77 µM; on the % scale 0 is the no-effect control and ±100 the full control effect
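Quantitative HTS of the MLSMR library against PI5P4Kalpha with substrate. ATP added last at 5 microM final; room temperature, 60 minutes. Remaining ATP depleted, ADP converted and read as luminescence.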
The depositor's hits bear a star; ? = inconclusive; nt = no result shown; [ ] = dose if it differs, or a comment. Unless noted, the call rests on the fitted dose curve; in most records, active means well fitted curve in the direction sought with a large enough effect; inconclusive means small, poorly fitted or top-dose-only effect, or another doubt; inactive means no such curve, though single readings can be large; an effect the other way counts as inactive or inconclusive.

SMILES | VDR inh | WRN inhibitor | FEN1 inhibitor | TCR act | PLK1 PBD block | PI5P4K alpha inh
CC(C)CNC(=O)COC(=O)c1c2c(nc3ccccc13)/C(=C\c1cccs1)CC2 | -0.7% | -19.2% | -7.2% | -4.6% | -2.8% | -27.6
O=C(Nc1ccc(Oc2ccccc2)cc1)C1CCN(S(=O)(=O)c2ccccc2)CC1 | 16.8% | nt | -8.5% | nt | nt | nt
CC(C)(C)N(NS(=O)(=O)c1ccc(F)cc1)c1ccccc1 | 44.7µM* | -17.9% | -2.3% | -5.6% | ? | 10.8
CCn1c(CNC(=O)c2ccc(OC)cc2)nnc1SCC(=O)Nc1cccc(C)c1 | -10.3% | nt | -8.2% | nt | nt | nt
COc1cc(/C=C2\C(=O)N(c3ccc(NC(C)=O)cc3)N=C2c2ccccc2)ccc1O | ? | -13.1% | -28.2% | 0.7% | 23.8µM* | -10.7
Cc1cc(C)c(S(=O)(=O)NCC(c2cccs2)S(=O)(=O)c2ccccc2)c(C)c1 (centres undefined) | -1.5% | nt | -2.2% | nt | nt | nt
NC(=O)C1CCN(C(=O)CSc2nc3ccccc3s2)CC1 | -16.9% | 5.9% | -13.9% | 0.2% | ? | 2.1
COc1cc(-c2nnc3sc(-c4ccncc4)nn23)cc(OC)c1OC | -16.2% | -1.7% | -27.7% | 2.8% | 11.9µM* | -12.1
Cc1cc(C)cc(NC(=O)CN2C(=O)c3ccccc3Sc3ncccc32)c1 | 14.5% | nt | 0.1% | nt | nt | nt
NS(=O)(=O)c1ccc(NC(=S)NCc2ccc(F)cc2)cc1 | ? | 0.2% | -2.7% | 3.4% | 21.2µM* | -0.3
COc1cccc(OC)c1C(=O)NC(=S)Nc1cc(-c2nc3ccccc3[nH]2)ccc1Cl | -16.6% | -16.5% | 14.2% | 15.7%[46.1 µM] | 9.47µM* | -25.4
CCN(CC)CCn1c2ccccc2c2nc3ccccc3nc21 | -11.4% | 1.9%[11.6 µM] | 25.1µM* | 0.8% | 0.3% | -5.5
Cc1cccc(N2CCN(C(=O)NCc3ccc(F)cc3)CC2)c1C | ? | 6.8% | -2.4% | 1.5% | 29.9µM* | -10.0
CC(C)Cc1ccc(-c2cc(=O)[nH][nH]2)cc1 | -21.3% | 5.4%[57.1 µM] | 1.6% | 1.1% | 16.8µM* | -11.0
COc1ccc2nc(N3CCCC3)c(C#N)cc2c1 | -20.5% | 5.0% | 1.3% | -2.5% | 16.8µM* | nt
COc1ccc(-c2nc(CSCC(=O)NCc3ccccc3Cl)c(C)o2)cc1OC | -4.3% | nt | -19.0% | nt | nt | nt
CCc1ccc([C@H]2C(C(=O)O)=C[C@@H](CC3CCCC3)N2S(=O)(=O)c2ccc(C)cc2)cc1 | -11.0% | -15.2% | 0.4% | 3.0% | 21.2µM* | 1.8
CC(NC(=O)/C(C#N)=C/c1ccc([N+](=O)[O-])o1)c1ccccc1 (centres undefined) | 25.1µM* | 56.2µM* | ? | -6.0% | 23.8µM* | ?
S=c1[nH]nc(COc2ccccc2)n1/N=C/c1ccc(Cl)cc1Cl | -5.5% | -5.4% | -3.5% | 0.6% | ? | 4.2
CCOc1cc(C(=O)Nc2cccc(-c3nc4ccccc4o3)c2)cc(OCC)c1OCC | -15.0% | nt | -15.5% | nt | nt | nt

Bioassay records: PubChem BioAssay, National Center for Advancing Translational Sciences (NCATS)
